According to PubChem BioAssay (Tox21):
Records with an inconclusive call do not appear. A call without a number means that no potency is given here. A number with no mark means an inactive call. The source made the active and inactive calls. Unless noted, the call rests on the fitted dose curve.

What was measured:
[1] = qHTS assay to identify small molecule agonists of the peroxisome proliferator-activated receptor delta (PPARd) signaling pathway - cell viability counter screen (AID 743211; active means well fitted curve in the direction sought with a large enough effect in the repeat runs; an effect the other way counts as inactive or inconclusive; further: nearly all actives have a fitted effect of over 55% in size; further: potency means the concentration at half of the fitted maximal effect)
In short: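 PPARd-bla HEK293H cells (UAS-beta-lactamase reporter) were treated with compounds for 17 h at 37 C. Viability was then read in the same wells by CellTiter-Glo luminescence after 30 min at room temperature.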

[2] = target: Peroxisome proliferator-activated receptor delta (Homo sapiens) (UniProt Q03181); experiment: qHTS assay to identify small molecule agonists of the peroxisome proliferator-activated receptor delta (PPARd) signaling pathway (AID 743212)
Sequence of Peroxisome proliferator-activated receptor delta (Homo sapiens) (Q03181 whole entry, looked up): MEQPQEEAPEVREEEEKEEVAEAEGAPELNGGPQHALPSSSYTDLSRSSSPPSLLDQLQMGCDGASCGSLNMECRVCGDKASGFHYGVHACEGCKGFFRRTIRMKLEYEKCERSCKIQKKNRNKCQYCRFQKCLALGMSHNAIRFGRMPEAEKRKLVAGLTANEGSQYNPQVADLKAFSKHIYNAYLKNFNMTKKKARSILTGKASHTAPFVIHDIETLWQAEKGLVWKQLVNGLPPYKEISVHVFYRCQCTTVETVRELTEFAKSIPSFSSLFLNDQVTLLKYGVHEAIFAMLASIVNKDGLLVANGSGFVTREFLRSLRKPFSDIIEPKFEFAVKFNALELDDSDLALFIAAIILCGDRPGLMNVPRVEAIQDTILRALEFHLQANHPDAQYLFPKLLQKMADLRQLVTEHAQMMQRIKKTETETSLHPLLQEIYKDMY
In short: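 Steps: seed PPARd-bla HEK293H cells; incubate 5 h, 37 C, 5% CO2; add compounds in DMSO; incubate, 37 C; add LiveBLAzer B/G FRET substrate; hold 2 h at room temperature; measure fluorescence.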

[3] = target: Peroxisome proliferator-activated receptor delta (Homo sapiens) (UniProt Q03181); experiment: qHTS assay to identify small molecule antagonists of the peroxisome proliferator-activated receptor delta (PPARd) signaling pathway (AID 743215; active means well fitted inhibition curve with a large enough effect in the signal ratio in the repeat runs, not every such curve was filed as active; the % refers to the signal ratio;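 further: cells stimulated with agonist L165041 at 300 nM final during compound exposure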; further: potency means the concentration at half of the fitted maximal effect)
In short: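 Cells: HEK293H with a UAS-driven beta-lactamase reporter responsive to PPARd. Compounds were co-added with L165041 (300 nM, final) and incubated 17 h at 37 C before a 2 h room-temperature FRET substrate step and fluorescence reading.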

[4] = qHTS assay to identify small molecule agonists of the farnesoid-X-receptor (FXR) signaling pathway - cell viability counter screen (AID 743218; active means well fitted curve in the direction sought with a large enough effect in the repeat runs; an effect the other way counts as inactive or inconclusive; further: nearly all actives have a fitted effect of over 45% in size; further: potency means the concentration at half of the fitted maximal effect)
In short: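 Cells were seeded, left 5 h at 37 C and 5% CO2, then dosed with compound in DMSO for 16 h. After the beta-lactamase FRET read, CellTiter-Glo was added and luminescence measured 30 min later.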

[5] = target: Bile acid receptor (Homo sapiens) (UniProt Q96RI1); experiment: qHTS assay to identify small molecule agonists of the farnesoid-X-receptor (FXR) signaling pathway (AID 743220; active means well fitted activation curve with a large enough effect in the signal ratio in the repeat runs, not every such curve was filed as active; the % refers to the signal ratio)
Sequence of Bile acid receptor (Homo sapiens) (Q96RI1 whole entry, looked up): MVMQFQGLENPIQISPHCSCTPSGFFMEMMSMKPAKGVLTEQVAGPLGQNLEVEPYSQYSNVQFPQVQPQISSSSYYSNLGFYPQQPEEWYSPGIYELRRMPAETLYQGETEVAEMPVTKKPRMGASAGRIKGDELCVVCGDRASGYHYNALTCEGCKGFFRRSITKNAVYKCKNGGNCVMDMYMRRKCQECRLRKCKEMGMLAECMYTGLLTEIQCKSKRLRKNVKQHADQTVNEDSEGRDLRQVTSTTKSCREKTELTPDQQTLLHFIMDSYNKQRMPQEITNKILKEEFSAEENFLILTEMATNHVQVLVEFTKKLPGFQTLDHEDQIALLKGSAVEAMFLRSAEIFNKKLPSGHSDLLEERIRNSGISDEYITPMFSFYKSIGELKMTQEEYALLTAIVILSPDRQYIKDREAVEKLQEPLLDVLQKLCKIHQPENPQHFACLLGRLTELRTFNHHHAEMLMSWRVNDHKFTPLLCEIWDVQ
In short: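 FXR-UAS-bla HEK 293T cells carrying a UAS-driven beta-lactamase reporter were plated for 5 h at 37C/5% CO2, then exposed to DMSO-dissolved Tox21 10K compounds for 16 h at 37C. A LiveBLAzer B/G FRET substrate was loaded for 2 h at room temperature before fluorescence reading.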

[6] = qHTS assay to identify small molecule antagonists of the farnesoid-X-receptor (FXR) signaling pathway - cell viability counter screen (AID 743221; active means well fitted cell-killing curve with a large enough effect in the repeat runs, not every such curve was filed as active; further: nearly all actives have a fitted effect of over 50% in size; further: potency means the concentration at half of the fitted maximal effect)
In short: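 FXR-UAS-bla HEK 293T cells were treated with test compounds plus chenodeoxycholic acid (50 uM final) for 16 h at 37 C. Cell viability in the same wells was then read as CellTiter-Glo luminescence after 30 min at room temperature.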

[7] = qHTS assay to identify small molecule agonists of the vitamin D receptor (VDR) signaling pathway - cell viability counter screen (AID 743224; active means well fitted curve in the direction sought with a large enough effect in the repeat runs; an effect the other way counts as inactive or inconclusive; further: nearly all actives have a fitted effect of over 50% in size; further: potency means the concentration at half of the fitted maximal effect)
In short: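 Cells: VDR-bla, 2,000/well, settled 4 h. Treatment: compounds in DMSO, 16 h, 37C/5% CO2. Readout: CellTiter-Glo luminescence after 30 min RT.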

[8] = qHTS assay to identify small molecule antagonists of the vitamin D receptor (VDR) signaling pathway - cell viability counter screen (AID 743225; active means well fitted curve in the direction sought with a large enough effect in the repeat runs; an effect the other way counts as inactive or inconclusive; further: nearly all actives have a fitted effect of over 50% in size; further: potency means the concentration at half of the fitted maximal effect)
In short: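 VDR-bla HEK 293T cells, 4 h pre-incubation at 37C, then compound plus 1-alpha,25-dihydroxyvitamin D3 (3 nM final) for 16 h. After the beta-lactamase FRET read, CellTiter-Glo was added to the same wells; luminescence after 30 min at room temperature.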

[9] = qHTS assay to identify small molecule agonists of the NFkB signaling pathway - cell viability counter screen (AID 1159515); further: nearly all actives have a fitted effect of over 55% in size; further: potency means the concentration at half of the fitted maximal effect
In short: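 Cells are seeded (2,000 NFkB-bla ME-180 per well), rested overnight, and dosed with DMSO-dissolved compounds for 5 hr at 37 C. Viability is then read by CellTiter-Glo luminescence after 30 min at room temperature.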

[10] = qHTS assay to identify small molecule agonists of the endoplasmic reticulum stress response signaling pathway - cell viability counter screen (AID 1159517); further: nearly all actives have a fitted effect of over 50% in size; further: potency means the concentration at half of the fitted maximal effect
In short: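 After overnight attachment, ESRE-bla HeLa cells were treated with Tox21 library compounds for 5 hr. CellTiter-Glo luminescence, read 30 min post-addition at room temperature, reported viability.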

[11] = target: Nuclear receptor ROR-gamma (Homo sapiens) (UniProt P51449); experiment: qHTS assay to identify small molecule antagonists of the retinoid-related orphan receptor gamma (ROR-gamma) signaling pathway (AID 1159521; active means well fitted curve in the direction sought with a large enough effect in the repeat runs; an effect the other way counts as inactive or inconclusive; further: nearly all actives have a fitted effect of over 50% in size; further: potency means the concentration at half of the fitted maximal effect)
In short: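 Tet-on RORγ CHO cells carrying a ROR response element–luciferase reporter were pretreated with compounds for 2 h, then induced with 1 uM (final) doxycycline hyclate for 16 h at 37 C. Antagonism was read as decreased ONE-Glo luminescence.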

[12] = qHTS assay to identify small molecule agonists of the AP-1 signaling pathway - cell viability counter screen (AID 1159525); further: nearly all actives have a fitted effect of over 55% in size; further: potency means the concentration at half of the fitted maximal effect
In short: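 Intracellular ATP by Cell Titer Glo luminescence (30 min, RT) in the same ME-180 AP-1-bla wells after the 5 h compound exposure at 37 °C. Normalised to tetra n-octyl ammonium bromide and DMSO controls.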

[13] = qHTS assay to identify small molecule agonists of the AP-1 signaling pathway (AID 1159526); further: potency means the concentration at half of the fitted maximal effect
[14] = target: Retinoic acid receptor RXR-alpha (Homo sapiens) (UniProt P19793); experiment: qHTS assay to identify small molecule agonists of the RXR signaling pathway (AID 1159527); further: nearly all actives have a fitted effect of over 35% in size
Sequence of Retinoic acid receptor RXR-alpha (Homo sapiens) (P19793 whole entry, looked up): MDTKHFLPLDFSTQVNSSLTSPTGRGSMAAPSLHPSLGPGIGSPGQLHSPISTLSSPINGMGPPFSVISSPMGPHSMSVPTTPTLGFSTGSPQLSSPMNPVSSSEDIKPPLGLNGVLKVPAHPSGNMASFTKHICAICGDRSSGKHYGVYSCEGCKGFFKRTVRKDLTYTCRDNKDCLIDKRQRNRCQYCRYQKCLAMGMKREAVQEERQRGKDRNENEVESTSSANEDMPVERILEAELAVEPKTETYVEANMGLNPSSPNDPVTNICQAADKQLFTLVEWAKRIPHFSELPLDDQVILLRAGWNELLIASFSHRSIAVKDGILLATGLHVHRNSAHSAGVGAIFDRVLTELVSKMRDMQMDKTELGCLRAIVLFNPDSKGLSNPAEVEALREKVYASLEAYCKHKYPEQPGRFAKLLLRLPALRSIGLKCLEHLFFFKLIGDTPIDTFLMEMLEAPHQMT
In short: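 GeneBLAzer RXR-alpha-UAS-bla HEK 293T cells in medium with 2% charcoal-stripped FBS, pre-incubated 5 hr at 37 C, then exposed to compounds 16 hr. Beta-lactamase reporter read by FRET substrate, 2 hr room temperature, 460/530 nm emission.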

[15] = qHTS assay to identify small molecule antagonists of the peroxisome proliferator-activated receptor delta (PPARd) signaling pathway - cell viability counter screen (AID 743213; active means well fitted curve in the direction sought with a large enough effect in the repeat runs; an effect the other way counts as inactive or inconclusive; further: nearly all actives have a fitted effect of over 50% in size; further: potency means the concentration at half of the fitted maximal effect)
In short: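 Luminescence from CellTiter-Glo, added after the bla read and incubated 30 min at room temperature, gives viability of HEK293H PPARd-bla cells exposed to compounds for 17 h at 37 C with 300 nM L165041.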

[16] = qHTS assay to identify small molecule antagonists of the retinoid-related orphan receptor gamma (ROR-gamma) signaling pathway - cell viability counter screen (AID 1159520; active means well fitted curve in the direction sought with a large enough effect in the repeat runs; an effect the other way counts as inactive or inconclusive; further: nearly all actives have a fitted effect of over 50% in size; further: potency means the concentration at half of the fitted maximal effect)
In short: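 Cytotoxicity was read from cellular ATP (CellTiter-Glo luminescence) after 16 hr at 37 C with 1 uM doxycycline induction. The inducer was added 2 hr after compound transfer to Tet-on ROR gamma CHO cells.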

[17] = target: Vitamin D3 receptor (Homo sapiens) (UniProt P11473); experiment: qHTS assay to identify small molecule agonists of the vitamin D receptor (VDR) signaling pathway (AID 743222)
Sequence of Vitamin D3 receptor (Homo sapiens) (P11473 whole entry, looked up): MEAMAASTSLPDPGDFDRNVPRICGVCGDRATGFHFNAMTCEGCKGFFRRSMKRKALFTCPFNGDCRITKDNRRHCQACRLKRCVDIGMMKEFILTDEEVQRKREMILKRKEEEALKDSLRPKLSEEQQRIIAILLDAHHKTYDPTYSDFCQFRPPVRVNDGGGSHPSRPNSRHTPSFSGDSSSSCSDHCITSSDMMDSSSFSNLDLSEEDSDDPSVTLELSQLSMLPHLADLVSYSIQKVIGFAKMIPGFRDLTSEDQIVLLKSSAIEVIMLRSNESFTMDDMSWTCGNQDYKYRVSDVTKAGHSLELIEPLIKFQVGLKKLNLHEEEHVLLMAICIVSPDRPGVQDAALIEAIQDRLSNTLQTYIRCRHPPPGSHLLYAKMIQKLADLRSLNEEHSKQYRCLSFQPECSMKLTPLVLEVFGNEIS
In short: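 Cells carrying a VDR-driven beta-lactamase reporter are seeded at 2,000 per well and rested 4 h. Compounds in DMSO are added for 16 h at 37C, and FRET substrate fluorescence is measured after 2 h at room temperature.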

[18] = target: Bile acid receptor (Homo sapiens) (UniProt Q96RI1); experiment: qHTS assay to identify small molecule antagonists of the farnesoid-X-receptor (FXR) signaling pathway (AID 743217; active means well fitted inhibition curve with a large enough effect in the signal ratio in the repeat runs, not every such curve was filed as active; the % refers to the signal ratio)
In short: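 Cells carrying a UAS-driven beta-lactamase reporter (GeneBLAzer FXR-UAS-bla HEK 293T) were plated and rested 5 h at 37 °C. Compounds in DMSO were added alongside chenodeoxycholic acid agonist at 50 uM final and left 16 h at 37 °C before FRET substrate readout.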

[19] = target: Vitamin D3 receptor (Homo sapiens) (UniProt P11473); experiment: qHTS assay to identify small molecule antagonists of the vitamin D receptor (VDR) signaling pathway (AID 743223; active means well fitted inhibition curve with a large enough effect in the signal ratio in the repeat runs, not every such curve was filed as active; the % refers to the signal ratio)
In short: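 VDR-bla cells were plated, incubated 4 h at 37C, then given compound and 1alpha,25-dihydroxyvitamin D3 (3 nM final). After 16 h at 37C, LiveBLAzer B/G FRET substrate was added for 2 h at room temperature and fluorescence read.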

Structure (SMILES)	Potency [1]	Potency [2]	Potency [3]	Potency [4]	Potency [5]	Potency [6]	Potency [7]	Potency [8]	Potency [9]	Potency [10]	Potency [11]	Potency [12]	Potency [13]	Potency [14]	Potency [15]	Potency [16]	Potency [17]	Potency [18]	Potency [19]
O=C(O)c1c(Cl)cccc1Cl	inactive	inactive	inactive	inactive	inactive	inactive	inactive	inactive	inactive	inactive	inactive	inactive	inactive	inactive	–	–	–	–	–
C[C@@H](NCCCc1cccc(C(F)(F)F)c1)c1cccc2ccccc12	11.9 µM (active)	–	29.8 µM (active)	29.8 µM (active)	inactive	–	29.8 µM (active)	23.9 µM (active)	23.9 µM (active)	23.9 µM (active)	–	23.9 µM (active)	–	–	26.6 µM (active)	29.8 µM (active)	–	–	–
C[C@@H]1C[C@H]2[C@@H]3CCC4=CC(=O)C=C[C@]4(C)[C@@]3(Cl)[C@@H](O)C[C@]2(C)[C@@]1(OC(=O)c1ccco1)C(=O)CCl	–	–	inactive	–	–	inactive	–	–	inactive	inactive	11.9 µM (active)	inactive	inactive	–	–	–	inactive	–	–
Fc1ccc([C@@H]2CCNC[C@H]2COc2ccc3c(c2)OCO3)cc1	13.3 µM (active)	inactive	–	–	inactive	–	–	–	inactive	inactive	–	inactive	–	–	–	inactive	–	inactive	–
CS(=O)(=O)CCNCc1ccc(-c2ccc3ncnc(Nc4ccc(OCc5cccc(F)c5)c(Cl)c4)c3c2)o1	9.44 µM (active)	–	–	10.6 µM (active)	–	26.6 µM (active)	29.8 µM (active)	21.3 µM (active)	16.9 µM (active)	15.1 µM (active)	–	21.3 µM (active)	–	–	21.1 µM (active)	29.8 µM (active)	–	–	–
Cc1c(C)c2c(c(C)c1O)CCC(C)(COc1ccc(CC3SC(=O)NC3=O)cc1)O2 (configuration not stated)	–	–	inactive	inactive	–	inactive	inactive	–	inactive	inactive	–	inactive	inactive	–	inactive	inactive	–	–	inactive
OC1(c2ccc(Cl)c(C(F)(F)F)c2)CCN(CCCC(c2ccc(F)cc2)c2ccc(F)cc2)CC1	4.73 µM (active)	–	26.6 µM (active)	9.44 µM (active)	–	26.6 µM (active)	–	10.7 µM (active)	12 µM (active)	8.49 µM (active)	–	9.52 µM (active)	–	–	11.9 µM (active)	9.44 µM (active)	–	–	–
Cc1onc(-c2c(Cl)cccc2Cl)c1C(=O)N[C@@H]1C(=O)N2[C@@H]1SC(C)(C)[C@@H]2C(=O)O	inactive	–	–	inactive	–	–	inactive	inactive	inactive	inactive	–	inactive	–	–	inactive	inactive	inactive	–	–
CCCCN(CCCC)c1ccc(C(=O)c2ccccc2C(=O)O)c(O)c1	44.1 µM (active)	–	–	–	inactive	44.1 µM (active)	–	–	inactive	35 µM (active)	inactive	inactive	inactive	–	44.1 µM (active)	–	–	–	–
CCC1=C[C@@H]2CN(C1)Cc1c([nH]c3ccccc13)[C@@](C(=O)OC)(c1cc3c(cc1OC)N(C)[C@H]1[C@@](O)(C(=O)OC)[C@H](OC(C)=O)[C@]4(CC)C=CCN5CC[C@]31[C@@H]54)C2	–	–	inactive	26.6 µM (active)	–	–	inactive	–	inactive	inactive	–	inactive	0.107 µM (active)	–	–	inactive	inactive	–	–
O=c1cccccc1O	–	inactive	–	inactive	inactive	inactive	–	–	inactive	inactive	–	inactive	–	inactive	–	inactive	–	–	–
NNc1nc(-c2ccc(N)cc2)cs1	–	inactive	inactive	6.92 µM (active)	inactive	inactive	inactive	inactive	inactive	inactive	–	inactive	–	–	inactive	inactive	inactive	–	inactive
CCN(CC)CCCC(C)Nc1c2ccc(Cl)cc2nc2ccc(OC)cc12 (configuration not stated)	11.9 µM (active)	–	–	13.3 µM (active)	–	26.6 µM (active)	–	23.9 µM (active)	inactive	inactive	–	inactive	–	–	29.8 µM (active)	inactive	–	–	–
